ELG1 genotox – genotoxicity induction in ELG1-luciferase HEK293T cells; AID 504466; 330,000 tested, 1.3% active; HEK293T ELG1-luciferase reporter, luminescence, 16 h; Potency, µM (top dose mostly 46 µM), inactives show top-dose activity change, positive = activation, hits mostly activators; also: % of control where 0% means no effect; nearly all actives have a fitted effect of over 60% in size
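Reporter readout depends on ELG1 protein level, which increases with genetic stress. After 16 hr compound exposure at 37 °C, luciferase activity was quantified using ONE-Glo.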
SMN2 splice enh – enhancers of SMN2 splice variant expression; HEK293 SMN2-luciferase splicing reporter, luminescence, 30-36 h; 210,000 tested, 2.8% active; Potency, µM (highest dose often 46.1 µM), for the others: top-dose activity change, positive = activation, hits mostly activators; also: % of control where 0% means no effect; nearly all actives have a fitted effect of over 55% in size
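HEK293 cells carry an SMN2 […]–luciferase reporter in which exon 7 inclusion puts luciferase in frame. Cells were plated 10-12 h before compound addition, then incubated 30-36 h at 37C. ONE-Glo luminescence was read; sodium butyrate at 4.5 mM final served as control.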
NPC1 promoter act – activates the NPC1 promoter. Potency, µM (top dose mostly 9.22 µM), without a hit: at the highest dose activation, hits mostly activators. 320,000 tested, 2.4% active. Huh7 NPC1 promoter luciferase reporter, 24 h; also: % of control where 0% means no effect; nearly all actives have a fitted effect of over 60% in size
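Compounds in DMSO were transferred onto Huh7 NPC1-luciferase reporter cells pre-incubated 2 h; after 24 h at 37 °C, Amplite reagent was dispensed and luminescence recorded 10 min later.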
FLuc modulator – firefly luciferase modulation, counter-screen for miR-21 project; P08659; purified FLuc, Km substrates, luminescence inhibition; Potency, µM (doses to about 57.5 µM), inactives show at the top dose activity change, negative = inhibition, usual class: inhibitors; 360,000 tested, 6.9% active;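 also: plate controls were vehicle for no effect and reference inhibitor for full effect; nearly all actives have a fitted effect of over 55% in size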
Target sequence (P08659 whole entry, looked up): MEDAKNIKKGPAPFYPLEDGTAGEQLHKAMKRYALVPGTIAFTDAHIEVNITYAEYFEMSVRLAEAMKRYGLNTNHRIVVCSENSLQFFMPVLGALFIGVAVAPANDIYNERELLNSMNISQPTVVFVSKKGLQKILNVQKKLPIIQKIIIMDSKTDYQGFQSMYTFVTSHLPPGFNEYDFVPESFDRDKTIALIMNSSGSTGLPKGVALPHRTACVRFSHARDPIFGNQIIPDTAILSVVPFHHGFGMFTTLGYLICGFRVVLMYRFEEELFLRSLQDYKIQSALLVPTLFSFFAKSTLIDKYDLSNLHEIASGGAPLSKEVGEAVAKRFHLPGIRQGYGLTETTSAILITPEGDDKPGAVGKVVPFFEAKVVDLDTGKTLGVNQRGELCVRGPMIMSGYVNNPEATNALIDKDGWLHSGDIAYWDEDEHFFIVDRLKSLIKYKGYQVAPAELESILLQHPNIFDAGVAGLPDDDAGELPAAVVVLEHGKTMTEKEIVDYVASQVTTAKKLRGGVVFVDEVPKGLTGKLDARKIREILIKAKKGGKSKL
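Purified P. pyralis luciferase, 10 nM final, with Km-level 10 uM D-luciferin and 10 uM ATP in 50 mM Tris acetate pH 7.5, 10 mM Mg acetate, 0.01% Tween-20, 0.05% BSA; 6-point qHTS titration about 60 µM downward; luminescence read.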
Rab9 promoter act – activators of Rab9 promoter; Huh7 Rab9 promoter-luciferase reporter, luminescence, 24 h; Potency, µM (top dose mostly 9.22 µM), for inactives: at the top dose activation, negative = inhibition, most hits filed as activators; 320,000 tested, 2.8% active; AID 485297; also: % of control where 0% means no effect; nearly all actives have a fitted effect of over 60% in size
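Cells were plated at 1500 per well in reduced-serum medium with 10% FBS and left 2 h. Compound in DMSO was then added for 24 h at 37 °C. Reporter signal was read by luminescence after 10 min with luciferase detection reagent.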
ELG1 DNA repair – ELG1-dependent DNA repair inhibition. HEK293T ELG1-luciferase reporter, luminescence, 16 h; DNA damage induced by 5-fluorouridine. Potency, µM (top dose mostly 46.1 µM), without a hit: at the top dose activity change, negative = inhibition, actives largely listed as inhibitors. 330,000 tested, 2.3% active; also: % is scaled to controls: 0 for no effect and ±100 for the full control effect; nearly all actives have a fitted effect of over 55% in size
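Quantitative HTS, concentration-response format. 2,000 cells/well co-treated with 5-fluorouridine and compound, 16 hr in 5% CO2 at 37 °C; ONE-Glo luminescence read after 30 min.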
Starred values were filed as active, the others as inactive; ? = inconclusive; nt = no result shown; [ ] = another dose, or the depositor's remark. An excerpt weighted towards active compounds, which were near 9.2% of everything screened. Calls follow the shape of the dose curve; as a rule, active = well fitted curve in the direction sought with a large enough effect; inconclusive = small, poorly fitted or top-dose-only effect, or another doubt; inactive = no such curve, though single readings can be large; an effect the other way counts as inactive or inconclusive. Potency is read from the fitted curve at half-maximal effect.

SMILES	ELG1 genotox	SMN2 splice enh	NPC1 promoter act	FLuc modulator	Rab9 promoter act	ELG1 DNA repair
CCOC(=O)c1c(C)[nH]c(C(=O)OCC(=O)Nc2sc(C(=O)N(C)C)c(C)c2C(=O)OCC)c1C	-37%	nt	-5%	4%	-2%	12µM*
N#Cc1cccc(S(=O)(=O)NNC(=O)C23CC4CC(CC(C4)C2)C3)c1	0%	nt	nt	nt	nt	0%
c1cncc(-c2csc(NCc3ccco3)n2)c1	15%	21%	22%	?	25%	?
CCOC(=O)C1CCN(C(=O)CCC(=O)NNc2nc3ccccc3c3nc(C)nn23)CC1	-3%	nt	-21%	-1%	-2%	17%
CC[N+]1(C)[C@@H]2CC[C@H]1CC(OC(=O)[C@H]1CCC(C(=O)OC3C[C@H]4CC[C@@H](C3)[N+]4(C)CC)(c3ccccc3)c3ccccc31)C2 (stereo partly specified)	-8%	nt	2%	-1%	1%	7%
Cc1nn(-c2ccccc2)c(C)c1C(=O)OCC(=O)NC12CC3CC(CC(C3)C1)C2	-10%	-37%	2%	-14%	12%	21µM*
O=C(N/N=C/c1c[nH]c2ccccc12)c1cc(Br)ccc1O	6%	nt	19%	27µM*	14%	20%
Cc1cccc(CC(=O)NC2CC(=O)N(c3cccc(F)c3)C2)c1 (stereo unspecified)	nt	nt	nt	1%	nt	nt
OCCCNc1c2c(nc3cc(-c4ccc(Cl)cc4)nn13)CCC2	5%	nt	0%	12µM*	0%	-13%
Cc1c(C(=O)N2CCc3ccccc32)oc2c1C(=O)CC(C)(C)C2	3.3µM*	13µM*	24%	8.5µM*	?	?
CCC(C)C(=O)Nc1nc2ccc(OC)cc2s1 (stereo unspecified)	?	nt	2.5µM*	12µM*	2.5µM*	?
C(=N\n1cnc2ccccc21)/c1cccnc1	17%	-41%	10%	?	16%	?
O=c1cc2c(nn1Cc1ccc(Cl)cc1Cl)-c1ccccc1CC2	-2%	-32%	1%	-1%	-4%	-19%
Nc1c(C(=O)c2ccc(F)cc2)sc(Nc2ccccc2F)c1S(=O)(=O)c1ccc(Br)cc1	nt	nt	nt	-5%	nt	nt
Cc1nc(NC(=O)c2ccc([N+](=O)[O-])cc2Cl)sc1C(=O)N(C)C	-1%	29%	1%	-16%	-2%	1%
CCc1ccc(N/C(N)=N/c2nc(CSc3ncccn3)cc(=O)[nH]2)cc1	-7%	nt	-9%	-2%	-9%	?
COc1ccc(CCn2c3c(c(=O)[nH]c2=O)C(NC(=O)c2ccc(Cl)cc2)(C(F)(F)F)C(=O)N3)cc1OC (stereo unspecified)	nt	1%	nt	?	nt	nt
Cc1ccc(-c2ccc(/C=N/NC(N)=S)o2)cc1	12%	nt	?	6.7µM*	?	?
C[C@H](NC(=O)c1ccccc1Cl)C(=O)OCC(=O)NNC(=O)c1cccs1	0%	nt	3%	-5%	-2%	17%
Cc1ccc2nc(/C(C#N)=C\c3ccc(Oc4ccc([N+](=O)[O-])cn4)cc3)[nH]c2c1	-1%	-14%	0%	-12%	-5%	5.2µM*
Cc1nn(Cc2noc(C(=O)NCc3ccccn3)n2)c(C)c1Br	-1%	nt	-6%	3%	-5%	16%
Cc1ccc(/C=N/OC(=O)c2nn(C)cc2Cl)cc1	8%	-6%	-2%	1.3µM*	11%	?
C/C=C/C=C\C(=O)Nc1cccc(C2=NOC3(C2)C[C@@H](C(N)=O)N(C(=O)c2cc([N+](=O)[O-])cc([N+](=O)[O-])c2C)C3)c1 (stereo partly specified)	2%	nt	-2%	7.6µM*	-1%	-16%
NC(=O)Cc1ccc(C(=O)c2ccccc2)s1	8%	15%	2%	-5%	-19%	?
Cc1ccc(NC(=O)c2ccc(CSc3nnc(C)s3)cc2)c(C)c1	5%	12%	?	13µM*	?	?
SMILES	ELG1 genotox	SMN2 splice enh	NPC1 promoter act	FLuc modulator	Rab9 promoter act	ELG1 DNA repair
Cc1ccccc1-n1c(=O)/c(=C\c2ccco2)s/c1=C(/C#N)C(=O)Nc1ccccc1	-13%	-2%	2%	2%	-3%	4.6µM*
O=C(COC(=O)CNC(=O)c1ccc(F)cc1)Nc1cccc(S(=O)(=O)N2CCCC2)c1	2%	nt	-4%	-13%	-6%	-5%
Clc1ccccc1C1Nc2cccc3cccc(c23)N1	-8%	nt	-4%	?	11%	-9%
CCCCc1nnc(NC(=O)C2CCCO2)s1 (stereo unspecified)	15%	35µM*	11%	-2%[2.3 µM]	28%	?
CCc1ccc(C2=NNC(=Nc3cccc(S(=O)(=O)N(C)C)c3)SC2)cc1	4%	-80%	22%	11µM*	10%	?
O=C(/C=C/c1ccccc1)Oc1cccc(C(=S)N2CCOCC2)c1	2%	-33%	0%	9.5µM*	-4%	15%
CCCCn1nc(NS(=O)(=O)c2cccc3nonc23)c2cc3cccc(C)c3nc21	-2%	nt	-4%	?	-1%	-5%
CCC(C)c1ccccc1NC(=O)COC(=O)c1ccc2[nH]c3c(c2c1)CCCC3 (stereo unspecified)	-13%	-16%	-5%	-18%	-2%	21µM*
CCn1cc([N+](=O)[O-])c(=O)c2cc(F)c(N3CCOCC3)cc21	5%	nt	-4%	-3%	-3%[1.84 µM]	7%
O=C(/C=C\Nc1cccc(F)c1)c1cccs1	?	6.3µM*	4µM*	0.85µM*	4µM*	?
C=CCSc1nn2c(=O)c3ccccc3nc2s1	?	?	2.5µM*	13µM*	3.2µM*	?
Cc1ccc(C(=O)COC(=O)C(C)N2C(=O)C3C4C=CC(C4)C3C2=O)cc1C (stereo unspecified)	2%	nt	-3%	13µM*	0%	13%

Screening data (PubChem)
